The text below walks through data of PubChem BioAssay.

The target of one assay is Focal adhesion kinase 1 (Homo sapiens) (UniProt Q05397). As to the kind of experiment: PTK2 protein binding on printed compound slides – biochemical, small-molecule microarray, 635/667 nm fluorescence, BSA, DTT, primary screen (AID 1130).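 Further: composite of spot emission at 667 nm and signal to noise over triplicate slides.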 The settings on record: 635 nm fluorescence, higher = more signal.
Sequence of Focal adhesion kinase 1 (Homo sapiens) (Q05397 whole entry, looked up): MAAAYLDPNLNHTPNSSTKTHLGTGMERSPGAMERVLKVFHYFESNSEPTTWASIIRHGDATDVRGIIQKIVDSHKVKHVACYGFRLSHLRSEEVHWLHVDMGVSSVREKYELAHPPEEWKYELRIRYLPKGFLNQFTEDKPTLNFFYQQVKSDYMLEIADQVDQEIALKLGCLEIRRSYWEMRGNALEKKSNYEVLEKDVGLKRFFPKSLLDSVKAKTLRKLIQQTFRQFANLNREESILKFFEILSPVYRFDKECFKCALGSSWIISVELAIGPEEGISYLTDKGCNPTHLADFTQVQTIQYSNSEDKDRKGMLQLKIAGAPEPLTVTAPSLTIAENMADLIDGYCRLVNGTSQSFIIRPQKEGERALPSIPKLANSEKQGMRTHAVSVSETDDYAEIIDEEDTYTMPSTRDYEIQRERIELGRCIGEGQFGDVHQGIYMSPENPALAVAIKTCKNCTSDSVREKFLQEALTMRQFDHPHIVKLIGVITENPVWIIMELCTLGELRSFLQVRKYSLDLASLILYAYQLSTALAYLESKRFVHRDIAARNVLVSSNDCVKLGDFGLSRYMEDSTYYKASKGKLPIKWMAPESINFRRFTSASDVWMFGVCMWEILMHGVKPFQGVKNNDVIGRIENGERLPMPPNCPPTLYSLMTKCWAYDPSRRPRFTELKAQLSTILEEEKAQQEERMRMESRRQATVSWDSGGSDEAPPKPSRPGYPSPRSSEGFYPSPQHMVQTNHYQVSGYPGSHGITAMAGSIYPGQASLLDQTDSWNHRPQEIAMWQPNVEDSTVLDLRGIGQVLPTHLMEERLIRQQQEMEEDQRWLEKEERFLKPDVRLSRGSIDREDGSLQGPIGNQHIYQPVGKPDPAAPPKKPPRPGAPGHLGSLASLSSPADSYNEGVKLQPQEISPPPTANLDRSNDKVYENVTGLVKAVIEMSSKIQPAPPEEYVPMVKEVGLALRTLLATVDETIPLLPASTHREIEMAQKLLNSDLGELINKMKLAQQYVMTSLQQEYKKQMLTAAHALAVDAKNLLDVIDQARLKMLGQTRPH
The compound `O=C(NCc1ccccc1)[C@]1(Cc2ccccc2)N=C(c2ccc(OCCCO)cc2)O[C@@H]1c1ccccc1` yielded a composite z-score of 0.121.
The compound `C=C(C(=O)CC[C@H](OC(=O)c1cccnc1)c1ccc(OCCO)cc1)C(C)C` gave a composite z-score of 0.091.
`O=C(O)[C@@]1(Cc2ccccc2)COC(c2ccc(OCCCO)cc2)=N1`: the composite z-score is -0.375.
Still for that read-out and setting: the same measure for `CCOC(=O)C1=CC[C@@H](c2cccc(Br)c2)N(S(=O)(=O)c2ccc(C)cc2)[C@H]1c1ccc([N+](=O)[O-])cc1`: 0.359.
The compound `CN(C)C(=O)[C@@]1(CCC(=O)OC(C)(C)C)COC(c2ccc(OCCCO)cc2)=N1` returned a composite z-score of 1.63.
The compound `O=C1O[C@H](c2ccccc2)[C@H](c2ccccc2)N2[C@H]1[C@@H](C(=O)N1CCN(c3ncccn3)CC1)[C@]1(C(=O)Nc3ccc(C#CCCO)cc31)[C@H]2c1ccc(OCCO)cc1` came in with a composite z-score of 0.372.
Take `COC(=O)[C@@]1(Cc2ccccc2)[C@H]2c3cc(C(=O)N4CCCC4)n(CCO)c3C[C@H]2CN1C(=O)c1ccccc1`: the composite z-score was 0.747.

In the next assay the test system is Fibrinogen (Alexa647-labelled). Put plainly: Alexa647-fibrinogen binding to printed small molecules – biochemical, small-molecule microarray, 635/667 nm fluorescence, artefact control for SMM control-protein annotation, profiling panel (AID 1131).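 Further: z-score merges 667 nm fluorescence with per-spot signal-to-noise over triplicate slides.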 The settings on record: fibrinogen-A647 binding fluorescence, higher = more signal.
In turn, `CC(C)NC(=O)[C@@H]1c2ccccc2C(=O)N(Cc2cc(C(F)(F)F)cc(C(F)(F)F)c2)[C@H]1c1ccc(CO)cc1` came in with a composite z-score of 0.936.
The compound `O=C(CS)NCCCCCNC(=O)[C@@H]1C[C@@H]2C(=O)N3CCC[C@H]3C(=O)N2[C@@H]1c1ccc(O)cc1` registered a composite z-score of -0.174.
Same read-out and setting: the same measure for `CCCCC=C[C@@H](NC(=O)CCc1ccccc1)c1ccccc1`: 0.939; for `COCCOC(=O)N1C(=O)[C@@]2(c3cc(C#Cc4ccc(OC)cc4)ccc31)[C@H](C(=O)N1CCc3cc(OC)c(OC)cc3C1)[C@H]1C(=O)O[C@H](c3ccccc3)[C@H](c3ccccc3)N1[C@@H]2c1ccc(OCCO)cc1`: 0.195; for `OCc1ccc(-c2cc[n+](Cc3cccc(OC(F)(F)F)c3)cc2)cc1`: 0.708.
Same read-out and setting: the same measure for `O=C(Nc1cc(Br)ccc1C(=O)NCc1cccc(O)c1)c1ccccc1`: 0.828.
Consider `COC(=O)c1ccc(OC)c(/C=C\CC(CCc2ccccc2)OC(C)=O)c1` (configuration not stated), for which the composite z-score is -0.177.
Same read-out and setting: the same measure for `O=C1C[C@@](C(=O)O)(c2ccc([N+](=O)[O-])cc2)[C@@H](c2ccc(CO)cc2)N1CC12CC3CC(CC(C3)C1)C2`: 0.732; for `CO[C@H]1O[C@H](CO)[C@@H](OC(=O)Nc2cccc(F)c2)[C@H](OC(=O)Nc2ccc3c(c2)OCO3)[C@H]1OC(=O)Nc1ccc2c(c1)OCO2`: 0.884; for `COc1ccc([Si](C)(C)[C@H]2[C@H](CCO)O[C@@]3(C(=O)N(Cc4cccc(N5CCOC5=O)c4)c4ccccc43)[C@@H]2C)cc1`: 0.708.
Compound `COC(=O)C(CC#Cc1ccc2c(c1)[C@]1(C(=O)N2)[C@H](c2ccccc2OCCO)N2[C@H](c3ccccc3)[C@H](c3ccccc3)OC(=O)[C@H]2[C@@H]1C(=O)Nc1nc2ccccc2s1)C(=O)OC` registered a composite z-score of 0.97.
For `CCOC(=O)C[C@H]1[C@H](OC(=O)Cc2ccc3c(c2)OCO3)[C@@H](NC(=O)c2ccccc2)c2cc(OCCCO)ccc2N1C(=O)c1ccc2ccccc2n1`, the composite z-score stood at 0.204.
Take `Cc1ccc(S[C@]2(C(=O)NCc3ccccc3)CC(=O)N(C3Cc4ccccc4C3)[C@@H]2c2ccc(CO)cc2I)cc1`: the composite z-score is -0.151.
`CC(C)C(CO)N1C(=O)[C@@H]2[C@H]3C(=O)OCC=C[C@H]3OC23C=CCN(CCN2CCOCC2)C(=O)[C@@H]13` (some centres not stated) had a composite z-score of 0.0835.
`C=CCOC(=O)[C@@H]1[C@H]2C(=O)O[C@H](c3ccccc3)[C@H](c3ccccc3)N2[C@H](c2ccc(OCCOC(=O)[C@H]3C[C@H]4C(=O)N[C@@H](Cc5ccccc5)C(=O)N4[C@H]3c3cccc(OCCO)c3)cc2)[C@@]12C(=O)Nc1ccc(I)cc12` yielded a composite z-score of 0.464.
Same read-out and setting: the same measure for `CCOC(=O)C[C@H]1[C@H](OC(=O)c2ccccc2-c2ccccc2)[C@@H](NC(=O)c2ccccc2)c2cc(OCCCO)ccc2N1C(=O)Cc1ccc(OC)cc1`: 0.66.
Same read-out and setting: the same measure for `NCCCCCCNC(=O)[C@H]1C[C@H]2C(=O)N3CCC[C@H]3C(=O)N2[C@H]1c1ccc(O)cc1`: 0.437; for `COC(=O)[C@@]1(Cc2ccc(F)cc2)[C@H]2c3cc(C(=O)N4CCCC4)n(Cc4ccccc4)c3C[C@H]2CN1C(=O)c1ccccc1`: 0.805; for `COC(=O)[C@@]1(Cc2ccccc2)[C@H]2c3cc(C(=O)N(C)C)n(Cc4ccccn4)c3C[C@H]2CN1C(=O)c1ccccc1`: 1.04.
In the case of `O=C1c2ccccc2[C@](Cc2ccccc2I)(C(=O)NCC(F)(F)F)[C@H](c2ccc(CO)cc2)N1Cc1ccccc1`, the composite z-score stood at 0.97.
Still for that read-out and setting: the same measure for `O=C1NC(=O)C2C1C=CC(C(O)c1ccc3c(c1)OCO3)N2Nc1ccc(Cl)cc1Cl` (configuration not stated): 0.0542; for `COCCOC(=O)N1C(=O)[C@@]2(c3cc(C#CCCO)ccc31)[C@H](c1ccc(OCCO)cc1)N1[C@H](c3ccccc3)[C@H](c3ccccc3)OC(=O)[C@H]1[C@@H]2C(=O)N1CCc2cc(OC)c(OC)cc2C1`: 0.249.
Compound `CC(C)c1ccc(NN2C(C(O)c3cccs3)C=CC3C(=O)N(c4ccccc4)C(=O)C32)cc1` (configuration not stated) showed a composite z-score of 1.03.
`C#CCNS(=O)(=O)N(C)C` came in with a composite z-score of 0.276.
Turning to `C=CC[C@]1(C(=O)N(C)C)N=C(c2ccc(OCCCO)cc2)O[C@H]1c1ccccc1`, the composite z-score was 0.951.
`C[C@@H]1ON(c2ccccc2)[C@H](c2ccccc2)[C@H]1C(=O)N1C(=O)OC[C@H]1Cc1ccccc1` registered a composite z-score of -0.178.
Still for that read-out and setting: the same measure for `COc1ccc([Si](C)(C)[C@H]2[C@H](CC(=O)N3CCC[C@H]3CO)O[C@@]3(C(=O)N(Cc4ccc(N5C(=O)c6cccc7cccc5c67)cc4)c4ccccc43)[C@@H]2C)cc1`: 0.864.
In turn, `COCC1=C([C@H](O)CCc2ccccc2)[C@H](CO)[C@@H]2C(=O)N(C)C(=O)[C@@H]2C1` registered a composite z-score of -0.114.
Compound `O=C(NCc1ccccc1)[C@]1(Cc2ccccc2)N=C(c2ccc(OCCCO)cc2)O[C@@H]1c1ccccc1` came in with a composite z-score of 0.817.
Turning to `C=C(C(=O)CC[C@H](OC(=O)c1cccnc1)c1ccc(OCCO)cc1)C(C)C`, the composite z-score is 0.917.
`O=C(O)[C@@]1(Cc2ccccc2)COC(c2ccc(OCCCO)cc2)=N1`: the composite z-score was -2.33.
Regarding `CCOC(=O)C1=CC[C@@H](c2cccc(Br)c2)N(S(=O)(=O)c2ccc(C)cc2)[C@H]1c1ccc([N+](=O)[O-])cc1`, the composite z-score is 1.01.
The compound `CN(C)C(=O)[C@@]1(CCC(=O)OC(C)(C)C)COC(c2ccc(OCCCO)cc2)=N1` gave a composite z-score of -0.254.
With `O=C1O[C@H](c2ccccc2)[C@H](c2ccccc2)N2[C@H]1[C@@H](C(=O)N1CCN(c3ncccn3)CC1)[C@]1(C(=O)Nc3ccc(C#CCCO)cc31)[C@H]2c1ccc(OCCO)cc1`, the composite z-score was determined as 0.934.
`COC(=O)[C@@]1(Cc2ccccc2)[C@H]2c3cc(C(=O)N4CCCC4)n(CCO)c3C[C@H]2CN1C(=O)c1ccccc1` returned a composite z-score of 0.488.
